Data reported in PubChem BioAssay AID687020 (Broad Institute, 2013).
In all, about 1,400 compounds went through this assay and about 100 (7.1%) were called active. The list is a sample of the results. Potency and affinity values are given separately. Unmarked numbers belong to inactive results. The rule behind the calls is not given here.

Test: viability loss in Vero cells – cell-based, plate reader, cherry-pick samples, cytotoxicity control, dose response (AID 687020);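 note: compounds incubated with cells for three days before luminescence read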
Conditions: series mostly up to 19.5 µM; activity change, negative = toxicity: at the top concentration

Question: Which “activity change, negative = toxicity” value does the source give for `O=C(c1cccc(-c2cccc3nccn23)c1)N1CCOCC1` here?
Answer: 5.83%

Question: Which “activity change, negative = toxicity” value does the source give for `O=C(c1ccc2nccnc2c1)N1CCN(c2ccccc2)CC1` here?
Answer: -11.1%

Question: With `CCCCCCCCN1C(=O)[C@H](CC(=O)NCCC(C)C)C[C@@]2(C(=O)OCC)CCCC=C12` as the compound, how does the “activity change, negative = toxicity” value read?
Answer: -10.3%

Question: Which “activity change, negative = toxicity” value does the source give for `Cn1c(=O)n(C)c2cc(N3CCOCC3)c(NC(=O)c3ccc(F)cc3)cc21` here?
Answer: -1.46%

Question: With `CCN1CCN(c2ccc(S(=O)(=O)N3CCCCC3)cc2NC(=O)c2ccc(C)c(C)c2)CC1` as the compound, how does the “activity change, negative = toxicity” value read?
Answer: -1.07%

Question: For `CNC[C@@H]1OCCCC[C@H](C)Oc2ccc(NS(C)(=O)=O)cc2C(=O)N([C@@H](C)CO)C[C@@H]1C`, which “activity change, negative = toxicity” value is on record?
Answer: 7.65%

Question: For `C=CCc1ccc(OCCCNCc2ccccc2)c(OC)c1`, which “activity change, negative = toxicity” value is on record?
Answer: 4.77%

Question: With `Cc1cccc(OCCCN2CCC(C(O)(c3ccccc3)c3ccccc3)CC2)c1` as the compound, how does the “activity change, negative = toxicity” value read?
Answer: -11.6%

Question: For `CN1CCN(CCOc2ccc(-c3ccccc3)cc2)CC1`, which “activity change, negative = toxicity” value is on record?
Answer: -3.13%

Question: Which “activity change, negative = toxicity” value does the source give for `c1ccc(-c2ccc(OCCN3CCOCC3)cc2)cc1` here?
Answer: -30.8%

Question: With `CCc1cccc(OCCN2CCCC2)c1` as the compound, how does the “activity change, negative = toxicity” value read?
Answer: 7.48%

Question: Which “activity change, negative = toxicity” value does the source give for `COc1ccccc1CN1CCCC(N2CCN(c3ccccc3OC)CC2)C1` (configuration not stated) here?
Answer: -25.9%

Question: For `CCc1cc2c(=O)[nH]c(COC)nc2s1`, which “activity change, negative = toxicity” value is on record?
Answer: -6.45%

Question: With `CN(C(=O)COC(=O)c1ccc(S(=O)(=O)N2CCOCC2)cc1)c1ccccc1` as the compound, how does the “activity change, negative = toxicity” value read?
Answer: -15.2%

Question: For `COC(=O)[C@@H]1C[C@H]2CC[C@H](O)C[C@H]2N1Cc1ccc(C(F)(F)F)cc1`, which “activity change, negative = toxicity” value is on record?
Answer: -4.52%

Question: With `COc1ccc(CNC(=O)C2CC(c3ccc(C(F)(F)F)cc3)=NO2)cc1` (configuration not stated) as the compound, how does the “activity change, negative = toxicity” value read?
Answer: -24.9%

Question: Which “activity change, negative = toxicity” value does the source give for `Nc1cccc(O)c1` here?
Answer: -6.53%

Question: With `COc1cc(CNc2nccn3ccnc23)cc(OC)c1` as the compound, how does the “activity change, negative = toxicity” value read?
Answer: -9.02%

Question: Which “activity change, negative = toxicity” value does the source give for `NC(=O)C1CCN(CC(O)COc2ccc(-c3ccccc3)cc2)CC1` (configuration not stated) here?
Answer: -5.66%

Question: Which “activity change, negative = toxicity” value does the source give for `CCc1ccc(OCC(O)CN2CCN(c3ccccc3)CC2)cc1` (configuration not stated) here?
Answer: -5.9%

Question: Which “activity change, negative = toxicity” value does the source give for `COCC#Cc1ccc2c(c1)O[C@@H](CN(C)C(=O)Nc1ccccc1F)[C@H](C)CN([C@@H](C)CO)S2(=O)=O` here?
Answer: 0.743%

Question: For `C[C@H]1CN([C@@H](C)CO)C(=O)Cc2cc(NC(=O)CCCCCC(=O)Nc3ccccc3N)ccc2O[C@H]1CN(C)Cc1ccc(C(F)(F)F)cc1`, which “activity change, negative = toxicity” value is on record?
Answer: 1.41% [at 21 µM]

Question: Which “activity change, negative = toxicity” value does the source give for `O=C(NNc1c(F)c(F)cc(F)c1F)C1CCN(S(=O)(=O)c2ccccc2F)CC1` here?
Answer: -10.5%

Question: With `CC1(C(=O)NS(=O)(=O)c2ccccc2C(F)(F)F)CCN1C(=O)CCc1ccccc1` (configuration not stated) as the compound, how does the “activity change, negative = toxicity” value read?
Answer: -2.6%

Question: Which “activity change, negative = toxicity” value does the source give for `C[C@H](CO)N1C[C@H](C)[C@H](CN(C)C(=O)Nc2cccc3ccccc23)OCCCC[C@H](C)Oc2ccc(NS(=O)(=O)c3cn(C)cn3)cc2C1=O` here?
Answer: 0.574%

Question: For `COc1ccc(C(C)NC(=O)c2ccccc2Cl)cc1OC` (configuration not stated), which “activity change, negative = toxicity” value is on record?
Answer: 1.27%

Question: For `CCS(=O)(=O)Nc1ccc(C(=O)NCCSc2ccccc2)cc1`, which “activity change, negative = toxicity” value is on record?
Answer: -8.4%

Question: For `COc1ccccc1N(CC(=O)N1CCCC1)S(=O)(=O)c1ccc(C)cc1`, which “activity change, negative = toxicity” value is on record?
Answer: -2.96%

Question: With `COc1ccc(C(=O)N2CCN(C3CCCCC3)CC2)cc1OC` as the compound, how does the “activity change, negative = toxicity” value read?
Answer: -10.2%

Question: With `COc1ccc(OC)c(-c2cc(C(=O)NC3CCCC3)c3ccccc3n2)c1` as the compound, how does the “activity change, negative = toxicity” value read?
Answer: -9.23%

Question: With `COc1ccc(-c2nc(NCCCN(C)C)c3ccccc3n2)cc1` as the compound, how does the “activity change, negative = toxicity” value read?
Answer: -20.6%

Question: Which “activity change, negative = toxicity” value does the source give for `Cc1cc(N2CCN(C)CC2)n2nc(-c3ccc(Cl)cc3)nc2n1` here?
Answer: -1.64%

Question: For `COc1ccc2nc(NN=Cc3cccc(C)n3)cc(C)c2c1`, which “activity change, negative = toxicity” value is on record?
Answer: -10.1%

Question: For `C[C@@H]1CCCCO[C@@H](CN(C)Cc2ccc(C(=O)O)cc2)[C@H](C)CN([C@H](C)CO)C(=O)c2cc(NC(=O)c3ccccc3)ccc2O1`, which “activity change, negative = toxicity” value is on record?
Answer: -7.9%

Question: For `C[C@@H]1CN([C@H](C)CO)C(=O)c2cc(NC(=O)c3ccccc3)ccc2O[C@@H](C)CCCCO[C@@H]1CN(C)Cc1ccc(C(=O)O)cc1`, which “activity change, negative = toxicity” value is on record?
Answer: -0.937%

Question: Which “activity change, negative = toxicity” value does the source give for `Cc1ccc(CN(C)c2ccc(S(=O)(=O)N3CCCC3)cn2)cc1` here?
Answer: -3.39%

Question: With `COc1cc(C(=O)NCc2cccc(Cl)c2)ccc1OCC(=O)N1CCOCC1` as the compound, how does the “activity change, negative = toxicity” value read?
Answer: 2.08%

Question: For `COc1ccc(C(=O)NCCOc2cccc(Oc3ccccc3)c2)cc1OC`, which “activity change, negative = toxicity” value is on record?
Answer: -17.2%

Question: For `O=C(C[C@@H]1CC[C@@H]2[C@H](COC[C@H](O)CN2Cc2cccc(Cl)c2)O1)N1CCOCC1`, which “activity change, negative = toxicity” value is on record?
Answer: -2.6%

Question: Which “activity change, negative = toxicity” value does the source give for `COC(=O)C1=C(C)N(Cc2cccc(C(F)(F)F)c2)C(=NCC2CC2)NC1c1ccc(F)cc1` (configuration not stated) here?
Answer: -0.751%

Question: Which “activity change, negative = toxicity” value does the source give for `C[C@@H]1CN([C@@H](C)CO)C(=O)c2cc(NS(=O)(=O)c3ccc(F)cc3)ccc2O[C@@H](C)CCCCO[C@@H]1CN(C)C(=O)CCCN(C)C` here?
Answer: -2.95%

Question: For `CCOC(=O)Nc1ccc(N2CCOCC2)c(S(=O)(=O)N2CCOCC2)c1`, which “activity change, negative = toxicity” value is on record?
Answer: -7.3%

Question: Which “activity change, negative = toxicity” value does the source give for `O=C(CC1NCCN(Cc2ccccc2)C1=O)Nc1ccccc1` (configuration not stated) here?
Answer: -3.62%

Question: For `CCCCN1C[C@H](Cc2ccccc2)[C@@H](CC(=O)Nc2ccccc2)C1=O`, which “activity change, negative = toxicity” value is on record?
Answer: -6.93%

Question: With `Cc1ccc(S(=O)(=O)N(c2nc(NC(C)C)nc(NC(C)C)n2)n2cnnc2)cc1` as the compound, how does the “activity change, negative = toxicity” value read?
Answer: -22%

Question: With `C=CCOc1ccccc1OCC(O)CNC(C)C` (configuration not stated) as the compound, how does the “activity change, negative = toxicity” value read?
Answer: 4.09%

Question: For `N#C[C@@H]1[C@H](c2ccc(C#Cc3ccccc3F)cc2)[C@H](CO)N1C(=O)C1CCC1`, which “activity change, negative = toxicity” value is on record?
Answer: -7.04%

Question: With `CC(C)CCn1c2ccccc2c2cc(CC(N)=O)ccc21` as the compound, how does the “activity change, negative = toxicity” value read?
Answer: -9.09%

Question: With `CC1(Cc2cccc(F)c2)C(=O)Nc2ccc(-c3cccnc3)cc21` (configuration not stated) as the compound, how does the “activity change, negative = toxicity” value read?
Answer: 2.56%

Question: With `O=C(Nc1ccc2nc3n(c(=O)c2c1)CCCC3)c1ccccc1F` as the compound, how does the “activity change, negative = toxicity” value read?
Answer: -0.515%

Question: Which “activity change, negative = toxicity” value does the source give for `COc1cc(OC)cc(C(=O)Nc2ccc3nc4n(c(=O)c3c2)CCCC4)c1` here?
Answer: -1.48%

Question: Which “activity change, negative = toxicity” value does the source give for `CC(C)(C)c1ccc(C(=O)Nc2ccc3c(c2)C(=O)NC3=O)cc1` here?
Answer: -3.44%

Question: Which “activity change, negative = toxicity” value does the source give for `CC(NC(=O)c1ccccc1)C(=O)OCn1nnc2ccccc2c1=O` (configuration not stated) here?
Answer: 2.95%

Question: With `CCCc1nc2ccccc2n1C(C)C(=O)NC(C)(C)C` (configuration not stated) as the compound, how does the “activity change, negative = toxicity” value read?
Answer: -9.03%

Question: For `Cc1cc(C)cc(NC(=O)Cn2nnc(C(=O)NCc3cccs3)c2N)c1`, which “activity change, negative = toxicity” value is on record?
Answer: -0.976%

Question: With `CN(C)CCCN1c2ccccc2Sc2ccc3ccccc3c21` as the compound, how does the “activity change, negative = toxicity” value read?
Answer: -27.7%

Question: With `CC(C)NC(=O)Nc1ccc2c(c1)C(=O)N([C@H](C)CO)C[C@H](C)[C@H](CN(C)CC1CC1)OCCCC[C@@H](C)O2` as the compound, how does the “activity change, negative = toxicity” value read?
Answer: -0.509%

Question: For `CCCN1[C@H](C(=O)NCC(F)(F)F)[C@@H](CO)[C@@H]2Cn3c(ccc(-c4ccccc4)c3=O)[C@@H]21`, which “activity change, negative = toxicity” value is on record?
Answer: -4.76%

Question: For `CCOC(=O)c1ccc(NC(=O)c2nc[nH]c2C(=O)NC[C@H](C)O)cc1`, which “activity change, negative = toxicity” value is on record?
Answer: -3.85%

Question: For `C[C@H](CO)N1C[C@H](C)[C@@H](CN(C)S(C)(=O)=O)Oc2ccc(NC(=O)Nc3ccccc3)cc2C1=O`, which “activity change, negative = toxicity” value is on record?
Answer: -2.06%

Question: Which “activity change, negative = toxicity” value does the source give for `CCN(C)C1CN(Cc2cn(Cc3ccccc3)nn2)S(=O)(=O)C1` (configuration not stated) here?
Answer: 2.96%

Question: For `Cc1ccc(Cn2cc(CN3CC(N4CCSCC4)CS3(=O)=O)nn2)cc1` (configuration not stated), which “activity change, negative = toxicity” value is on record?
Answer: -18.6%
